Assay outcomes: PubChem, National Center for Advancing Translational Sciences (NCATS)
CHX counter – counter-screen hit for Shiga toxin inhibitors, cycloheximide | AID 2314 | actives 12% (n = 300,000) | max response, % | cell reporter, cycloheximide protein synthesis inhibition counterscreen; in the data active = max response mostly above about 13%, no sharp cut-off; inactive = mostly below about 14%; also: read at 38.3 µM for the half of the compounds with a filed dose; 0% is about no effect
Pf growth 96h – inhibits malaria parasite growth, 96 h | P. falciparum luciferase reporter growth, 96 h | Potency, µM (highest dose often 28.7 µM), for inactives: top-dose activity change, negative = inhibition, most hits filed as inhibitors | actives 6.9% (n = 320,000); also: potency is read from the fitted curve at half-maximal effect; % is scaled to controls: 0 for no effect and ±100 for the full control effect
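Cell-based qHTS: luciferase-tagged P. falciparum in erythrocytes (2% hematocrit, 0.05% parasitemia final) incubated with compounds for 96 hours, 37 C, 5% CO2; luciferase detection reagent then added and luminescence measured.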
Shiga inhibitor – Shiga toxin inhibition. inhibition, % at 38.7 µM. Vero cells, Shiga toxin protein synthesis inhibition reporter. actives 9.2% (n = 290,000); in the data active = inhibition mostly above about 28%, no sharp cut-off; inactive = mostly below about 43%; also: 0% is about no effect
Pf growth 48h – inhibits P. falciparum growth in the first generation, 48 h; P. falciparum luciferase growth in erythrocytes, 48 h; Potency, µM (series often up to 28.7 µM), without a hit: at the highest dose activity change, negative = inhibition, actives largely listed as inhibitors; actives 5.9% (n = 310,000); AID 504832; also: potency is read from the fitted curve at half-maximal effect; % is scaled to controls: 0 for no effect and ±100 for the full control effect
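Luciferase-expressing P. falciparum in infected erythrocytes (2% hematocrit, 0.1% parasitemia final) in RPMI 1640/0.5% Albumax were exposed to compound for 48 hours at 37 C, 5% CO2; growth read as luminescence.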
HCV inhibitor – blocks hepatitis C virus; Huh7.5.1 HCVcc-Cre infection, luciferase reporter, 44 h; Potency, µM (titrated, usually from 41.8 µM), for the others: at the highest dose activity change, negative = inhibition, actives largely listed as inhibitors; actives 3.4% (n = 340,000); also: potency is read from the fitted curve at half-maximal effect; % is scaled to controls: 0 for no effect and ±100 for the full control effect
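Infectious HCV cell culture screen: compound-treated cells (1,000/well, pre-plated 4 h) are infected with HCVcc-Cre at roughly 0.5 moi and grown 44 h. Infection is quantified by luciferase signal after 15 min substrate incubation at room temperature.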
HCMV antiviral – blocks human cytomegalovirus replication | HFF cells, HCMV-luciferase reporter, 72 h; active compounds read low | activity change, negative = inhibition, % at 57.5 µM | actives 4.5% (n = 410,000); in the data active = activity change below about -60%; inconclusive = no clear call, values can overlap the other calls; inactive = above about -39%; also: % is scaled to controls: 0 for no effect and ±100 for the full control effect
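HFF cells seeded 16 h at 37C, treated with compounds, infected with luciferase-reporter HCMV at MOI 1 PFU/cell; luciferase read at 72 h post infection, normalized to buffer-only and Salinomycin controls.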
An asterisk follows results filed as active; [ ] = dose if it differs, or a comment. An excerpt weighted towards active compounds, which were near 21% of everything screened. Unless noted, calls follow the shape of the dose curve; as a rule, active = well fitted inhibition curve with a large enough effect; inconclusive = small, poorly fitted or top-dose-only effect, or another doubt; inactive = no such curve, though single readings can be large or run the other way.

For CC(=O)NC(c1ccco1)c1cc(Cl)c2ccc(N3CCCCC3)nc2c1O (stereo not drawn) the results were Pf growth 96h -23% and Pf growth 48h -26%.
For CNS(=O)(=O)c1ccc(NC(=O)c2ccccn2)cc1 the results were CHX counter 63*, Pf growth 96h 191%, Shiga inhibitor 23*, Pf growth 48h 147%, HCV inhibitor 13% and HCMV antiviral 57.
O=C(O)c1ccc(N/N=C/c2cccc(F)c2)cc1 was read as CHX counter 81*, Pf growth 96h 267%, Shiga inhibitor 69*, Pf growth 48h 214%, HCV inhibitor 44% and HCMV antiviral 76.
`COc1cccc(C(C(=O)NC(C)(C)C)N(C(=O)CCC(=O)Nc2cc(C)on2)C(C)C)c1OC` (stereo not drawn) gave CHX counter -1, Pf growth 96h inconclusive, Shiga inhibitor -4, Pf growth 48h 12µM*, HCV inhibitor 3% and HCMV antiviral -8.
Screening COc1ccc(CNC(=O)CCNS(=O)(=O)c2ccc3c(c2)oc(=O)n3C)cc1 returned CHX counter -2, Pf growth 96h 12µM*, Shiga inhibitor 2, Pf growth 48h -3%, HCV inhibitor inconclusive and HCMV antiviral 14.
Cc1ccc2c(CC(=O)Nc3ccc(S(=O)(=O)N4CCCCC4C)cc3)coc2c1 (stereo not drawn) was read as HCMV antiviral 0.
`CC1(C)Cc2c(c(N3CCOCC3)nc3sc4c(NCc5ccccc5)nnnc4c23)CS1` gave CHX counter -4, Pf growth 96h 1µM*, Shiga inhibitor -17, HCV inhibitor -21% and HCMV antiviral inconclusive.
`CCOC(=O)c1[nH]c2c(c1Cc1ccccc1)C(=O)CC(c1ccc(C(C)(C)C)cc1)C2` (stereo not drawn) gave HCMV antiviral -38.
Screening COc1ccc(-c2noc(-c3ccccc3F)n2)cc1 returned CHX counter 51*, Pf growth 96h 9.3µM*, Shiga inhibitor 91*, HCV inhibitor -6% and HCMV antiviral 123.
Screening CC1=C(C(=O)Nc2ccccc2)C(CC(C)C)n2nc(SCc3ccccc3C)nc2N1 (stereo not drawn) returned HCMV antiviral 3.
Cc1cccc(N/N=C/c2ccc(C)s2)c1 was read as CHX counter 40*, Pf growth 96h inconclusive, Shiga inhibitor 80*, Pf growth 48h inconclusive, HCV inhibitor -13% and HCMV antiviral 80.
C[C@H]1CN([C@@H](C)CO)C(=O)CCCn2nncc2CO[C@H]1CN(C)S(=O)(=O)c1ccc(F)cc1 was read as HCMV antiviral -9.
Screening O=C(Nc1ccncc1)c1ccc(Cl)c(S(=O)(=O)N2CCCC2)c1 returned Pf growth 96h inconclusive, Pf growth 48h 12µM*, HCV inhibitor inconclusive and HCMV antiviral -71*.
`Cc1ccc(NC(=O)c2sccc2-n2cccc2)c(Cl)c1` gave CHX counter 31*, Pf growth 96h 176%, Shiga inhibitor 22, Pf growth 48h 19%, HCV inhibitor 1% and HCMV antiviral -28.
O=C(CC1C(=O)N(c2ccccc2)C(=O)N1Cc1ccc(F)cc1)Nc1cccc(F)c1 (stereo not drawn) was read as HCMV antiviral -26.
`CCOc1ccccc1CNCCNCC(C)O` (stereo not drawn) gave CHX counter -2, Pf growth 96h 9.3µM*, Shiga inhibitor -18, Pf growth 48h -23%, HCV inhibitor 5% and HCMV antiviral 3.
Screening CCOc1ccc(S(=O)(=O)c2c(C(=O)c3ccc(C)c(C)c3)cnc3ccccc23)cc1 returned HCMV antiviral -3.
`Cc1nc(Oc2ccccc2)c2ccsc2n1` gave CHX counter 20, Pf growth 96h 0%, Shiga inhibitor 17, Pf growth 48h 17%, HCV inhibitor 2% and HCMV antiviral 73.
`CCN(CC)c1ccc(C=NN2CCCCCC2)cc1` gave HCV inhibitor -16% and HCMV antiviral 39.
Screening CN1C(=O)C(CC(=O)O)S/C1=N\N=C\c1ccc(O)cc1O (stereo not drawn) returned CHX counter -3, Pf growth 96h -17%, Shiga inhibitor -2, Pf growth 48h 1%, HCV inhibitor 8% and HCMV antiviral 0.
For CN(C)c1ccc(CC2C(=O)Nc3ccccc32)cc1 (stereo not drawn) the results were CHX counter 22*, Pf growth 96h inconclusive, Shiga inhibitor 50*, Pf growth 48h inconclusive, HCV inhibitor 5% and HCMV antiviral -63*.
`Cn1c2ccccc2c(=O)c2ccc(C#CC3(N)CCCCC3)cc21` gave CHX counter 45*, Pf growth 96h inconclusive, Shiga inhibitor 85*, Pf growth 48h 19%, HCV inhibitor 11µM* and HCMV antiviral 37.
`Cn1c(=O)c2ncn(CC(=O)N=Nc3c(O)[nH]c4ccccc34)c2n(C)c1=O` gave CHX counter 9, Pf growth 96h 34%[1.15 µM], Shiga inhibitor 15 and Pf growth 48h 12µM*.
Cc1cccc(NC(=O)CSc2nnc3c4ccccc4n(C)c3n2)c1 was read as HCMV antiviral 3.
O=C(/C=C/c1ccc2c(c1)OCCO2)c1ccccc1 was read as CHX counter 42*, Pf growth 96h 44%, Shiga inhibitor 74*, Pf growth 48h 135%, HCV inhibitor -16% and HCMV antiviral 67.
O=C(NCCCN1CCOCC1)C(=O)N/N=C/c1ccc2c(c1)OCO2 was read as CHX counter -1, Pf growth 96h -1%, Shiga inhibitor -6, Pf growth 48h 8%, HCV inhibitor 1% and HCMV antiviral -13.
Cc1ccc(OCC(=O)NCCO)c(Br)c1 was read as CHX counter 31*, Pf growth 96h inconclusive, Shiga inhibitor 29, Pf growth 48h 128%, HCV inhibitor 19% and HCMV antiviral 53.
COc1ccccc1C(=O)N/C(=C/c1ccc(Br)cc1)C(=O)N1CCCC1 was read as CHX counter 0, Pf growth 96h 59%, Shiga inhibitor -14, Pf growth 48h inconclusive, HCV inhibitor -17% and HCMV antiviral -5.
`CCOC(=O)c1cccc(NC(=O)c2cc(S(=O)(=O)N3CCCC3)cn2C)c1` gave HCMV antiviral 7.
Screening C=CCCC1CN(Cc2ccc(OC)cc2)S(=O)(=O)c2c(Oc3ccc(C)cc3)cccc2O1 (stereo not drawn) returned HCMV antiviral -17.
COc1ccc(CN(C)C(=O)c2cccc(S(=O)(=O)N3CCc4ccccc43)c2)c(OC)c1 was read as Pf growth 96h inconclusive, Pf growth 48h inconclusive, HCV inhibitor inconclusive and HCMV antiviral -33.
